Records with an inconclusive call do not appear. Active and inactive are the calls of the source. Unless noted, the call rests on the fitted dose curve; in most records, active means well fitted curve in the direction sought with a large enough effect in the repeat runs; inconclusive means weak or mixed curves; inactive means no such curve, though single readings can be large; an effect the other way counts as inactive or inconclusive.
Key:
[1] = qHTS assay to identify small molecule antagonists of the estrogen related receptor (ERR) signaling pathway from Tox21 library - cell viability counter screen (AID 1224834); further: nearly all actives have a fitted effect of over 30% in size
In short: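 ERR cells, 2,000/well; 6 h settle at 37 C/5% CO2; pin-tool compound transfer in DMSO; 17.5 h at 37 C; CellTiter-Fluor, 30 min; fluorescence intensity.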

[2] = biological target: Luciferin 4-monooxygenase (Photinus pyralis) (UniProt P08659); assay: qHTS assay to identify small molecule inhibitors of firefly luciferase (AID 1224835); further: nearly all actives have a fitted effect of over 25% in size
In short: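 Quantitative HTS format; KM concentrations of both substrates. Purified P. pyralis FLuc activity quantified from luminescence images.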

[3] = qHTS assay to identify small molecule agonists of the constitutive androstane receptor (CAR) signaling pathway - cell viability counter screen (AID 1224836); further: nearly all actives have a fitted effect of over 45% in size
In short: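 Counter screen multiplexed with the CAR reporter readout: HepG2 cells co-transfected with hCAR and the CYP2B6-2.2kb construct receive a 15-concentration compound series and 0.75 uM PK11195 (final), then CellTiter-Fluor fluorescence is read after 23 h.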

[4] = qHTS assay to identify small molecule antagonists of the constitutive androstane receptor (CAR) signaling pathway - cell viability counter screen (AID 1224837); further: nearly all actives have a fitted effect of over 45% in size
In short: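 Viability was measured with CellTiter-Fluor in a HepG2 line carrying stably transfected hCAR and a CYP2B6-2.2kb construct. Cells were exposed for 23 hr at 37 C to 15 compound concentrations with 50 nM CITCO as agonist.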

[5] = biological target: Nuclear receptor subfamily 1 group I member 3 (Homo sapiens) (UniProt Q14994); assay: qHTS assay to identify small molecule antagonists of the constitutive androstane receptor (CAR) signaling pathway (AID 1224838);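 further: HepG2 cells stably expressing hCAR with CYP2B6 luciferase reporter stimulated by CITCO; nearly all actives have a fitted effect of over 40% in size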
In short: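 Antagonist mode used CITCO at a final 50 nM to activate CAR in human hepatoma HepG2 cells carrying stable hCAR and a 2.2 kb CYP2B6 promoter-luciferase construct. Compounds were tested at 15 concentrations over 24 h, with luminescence as the end point.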

[6] = biological target: Nuclear receptor subfamily 1 group I member 3 (Homo sapiens) (UniProt Q14994); assay: qHTS assay to identify small molecule agonists of the constitutive androstane receptor (CAR) signaling pathway (AID 1224839); further: nearly all actives have a fitted effect of over 15% in size
In short: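 A 15-concentration quantitative screen uses HepG2 cells co-transfected stably with human CAR and CYP2B6-2.2kb reporter. Treatment lasts 24 h with 0.75 uM PK11195 final present; ONE-Glo luminescence is the signal.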

[7] = qHTS assay to identify small molecule antagonists of the estrogen related receptor signaling pathway with the pleiotropic PPARgamma coactivator (PGC) from Tox21 10K library - cell viability counter screen (AID 1224840; active means well fitted cell-killing curve with a large enough effect in the repeat runs, not every such curve was filed as active; further: nearly all actives have a fitted effect of over 40% in size)
In short: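 Multiplexed viability counter screen in the PGC/ERR cell line: cells treated with DMSO-dissolved compounds for 17.5 hours at 37 C, then viability measured as CellTiter-Fluor fluorescence.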

[8] = qHTS assay to identify small molecule antagonists of the estrogen related receptor signaling pathway with the pleiotropic PPARgamma coactivator (PGC) from Tox21 10K library (AID 1224841; call rule not given here; further: actives are mostly falling curves and most rising ones were filed inactive; nearly all actives have a fitted effect of over 50% in size)
In short: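 Steps: plate 2,000 PGC/ERR cells per well; incubate 6 h at 37 C with 5% CO2; transfer compounds from DMSO stocks by pin tool; incubate 18 h at 37 C; add One-Glo; measure luminescence 30 min later.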

[9] = qHTS assay to identify small molecule agonists of the estrogen related receptor signaling pathway with the pleiotropic PPARgamma coactivator (PGC) from Tox21 10K library (AID 1224842); further: nearly all actives have a fitted effect of over 15% in size
In short: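 PGC/ERR reporter cells (NTP line) were seeded 2,000 per well, rested 6 h at 37 C/5% CO2, then pin-dosed with compounds in DMSO for 18 h at 37 C; luciferase read by One-Glo luminescence after 30 min at room temperature.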

[10] = biological target: Thyrotropin receptor (Homo sapiens) (UniProt P16473); assay: qHTS assay to identify small molecule agonists of the thyroid stimulating hormone receptor (TSHR) signaling pathway (AID 1224843; calls by dose curve; further: nearly all actives have a fitted effect of over 45% in size)
In short: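 Compounds are titrated over 15 concentrations, in triplicate, onto TSHR-HEK293 cells seeded at 800/well. Plates sit 30 min at room temperature before cAMP-d2 and anti-cAMP cryptate are added; signal is read after a further hour.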

[11] = qHTS assay to identify small molecule agonists of the hypoxia (HIF-1) signaling pathway - cell viability counter screen (AID 1224844; calls by dose curve; further: nearly all actives have a fitted effect of over 50% in size)
In short: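 Cytotoxicity was measured in parallel with the HRE-driven beta-lactamase readout: after 17 hrs of compound exposure at 37C, HRE-bla ME-180 cells received CellTiter-Glo and luminescence was recorded 30 min later.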

[12] = qHTS assay to identify small molecule agonists of H2AX (AID 1224845; active means well fitted activation curve with a large enough effect in the signal ratio in the repeat runs, not every such curve was filed as active; the % refers to the signal ratio)
In short: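 Wild-type CHO-K1 cells plated overnight, then exposed 3 hr at 37C to compounds at 15 concentrations (0.76% DMSO). Lysed, then HTRF anti-pH2AX(S139)-cryptate/anti-H2AX-d2 detection after 24 hr at room temperature; emissions 665 and 620 nm.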

[13] = qHTS assay to identify small molecule agonists of the hypoxia (HIF-1) signaling pathway (AID 1224846; active means well fitted activation curve with a large enough effect in the signal ratio in the repeat runs, not every such curve was filed as active; the % refers to the signal ratio)
In short: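 Compounds from the Tox21 10K library, dissolved in DMSO, are tested for induction of a hypoxia response element–controlled beta-lactamase reporter in ME-180 cells. Exposure lasts 17 hrs at 37C after a 5 hr settling period, followed by CCF4-AM FRET substrate.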

[14] = qHTS assay to identify small molecule agonists of H2AX - cell viability counter screen (AID 1224847; calls by dose curve; further: top concentration of the series differs between compounds; nearly all actives have a fitted effect of over 30% in size)
In short: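 We seed wild-type CHO-K1 cells overnight, treat them for 3 hr at 37C with compounds in 15-concentration series, and quantify remaining viability by CellTiter-Glo luminescence.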

[15] = qHTS assay to identify small molecule antagonists of the estrogen related receptor (ERR) signaling pathway from Tox21 library (AID 1224848); further: nearly all actives have a fitted effect of over 50% in size
In short: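 First, 2,000 ERR cells per well were plated and held 6 h at 37 C/5% CO2. Next, compounds in DMSO were pinned in and left 18 h at 37 C. Finally, ONE-Glo was added and luminescence read after 30 min at room temperature.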

[16] = qHTS assay to identify small molecule agonists of the estrogen related receptor (ERR) signaling pathway from Tox21 library (AID 1224849; calls by dose curve; further: nearly all actives have a fitted effect of over 15% in size); details: ERR reporter cell line, ONE-Glo luciferase, 18 h; at 92.4 µM (top of the series) unless noted
In short: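 Cells carrying the ERR reporter were plated and allowed to settle for 6 h, exposed to library compounds for 18 h at 37 C, then lysed with ONE-Glo and luminescence measured.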

[17] = qHTS RealTime-Glo MT Cell Viability Assay in HepG2 cells - 24 hour (AID 1224867); further: nearly all actives have a fitted effect of over 50% in size
In short: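 Cell number in HepG2 cultures estimated from NanoLuc luminescence generated by metabolic reduction of a prosubstrate by living cells. The homogeneous, nonlytic format allowed repeated reads at 0, 8, 16, 24, 32 and 40 h of compound exposure.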

[18] = qHTS RealTime-Glo MT Cell Viability Assay in HEK293 cells - 32 hour (AID 1224868)
In short: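 Homogeneous bioluminescent viability format in HEK293 cells (600 cells/well). Following 5 h at 37 C/5% CO2, 23 nL compound was pintooled; the signal was measured repeatedly during 40 h incubation.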

[19] = A CellTox Green Cytotoxicity Assay to monitor cytotoxicity in HEK293 cells - 0 hour (AID 1224869); further: nearly all actives have a fitted effect of over 50% in size
In short: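 Cells (HEK293, 600/well) and dye reagent are dispensed together. After 5 h at 37 C, 23 nL compound is pinned in. Plates stay at 37 C for 40 h with fluorescence read at 0h, 8h, 16h, 24h, 32h and 40h.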
On the % scale 0 is the no-effect control and ±100 the full control effect.

Chain of Thyrotropin receptor (Homo sapiens) (P16473 whole entry, looked up): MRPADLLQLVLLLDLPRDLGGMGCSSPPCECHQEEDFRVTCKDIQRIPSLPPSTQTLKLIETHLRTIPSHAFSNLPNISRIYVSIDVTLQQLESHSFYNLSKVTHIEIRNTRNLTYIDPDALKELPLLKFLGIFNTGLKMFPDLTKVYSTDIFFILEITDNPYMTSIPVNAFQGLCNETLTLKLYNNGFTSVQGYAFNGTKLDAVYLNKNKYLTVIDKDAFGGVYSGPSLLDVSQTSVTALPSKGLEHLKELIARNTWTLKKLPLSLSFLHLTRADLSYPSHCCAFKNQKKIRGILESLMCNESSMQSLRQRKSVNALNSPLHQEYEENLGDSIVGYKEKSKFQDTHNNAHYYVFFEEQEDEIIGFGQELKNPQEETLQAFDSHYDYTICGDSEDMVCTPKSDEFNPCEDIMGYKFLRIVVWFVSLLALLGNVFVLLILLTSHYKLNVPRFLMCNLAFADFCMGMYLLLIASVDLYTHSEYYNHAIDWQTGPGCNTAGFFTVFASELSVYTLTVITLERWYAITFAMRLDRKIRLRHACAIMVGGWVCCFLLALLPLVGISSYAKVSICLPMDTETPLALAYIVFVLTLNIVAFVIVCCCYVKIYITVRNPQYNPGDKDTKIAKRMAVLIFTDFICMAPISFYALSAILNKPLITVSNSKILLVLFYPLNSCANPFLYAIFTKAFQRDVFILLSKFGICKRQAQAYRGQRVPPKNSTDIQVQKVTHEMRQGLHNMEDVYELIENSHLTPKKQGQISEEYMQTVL
Chain of Luciferin 4-monooxygenase (Photinus pyralis) (P08659 whole entry, looked up): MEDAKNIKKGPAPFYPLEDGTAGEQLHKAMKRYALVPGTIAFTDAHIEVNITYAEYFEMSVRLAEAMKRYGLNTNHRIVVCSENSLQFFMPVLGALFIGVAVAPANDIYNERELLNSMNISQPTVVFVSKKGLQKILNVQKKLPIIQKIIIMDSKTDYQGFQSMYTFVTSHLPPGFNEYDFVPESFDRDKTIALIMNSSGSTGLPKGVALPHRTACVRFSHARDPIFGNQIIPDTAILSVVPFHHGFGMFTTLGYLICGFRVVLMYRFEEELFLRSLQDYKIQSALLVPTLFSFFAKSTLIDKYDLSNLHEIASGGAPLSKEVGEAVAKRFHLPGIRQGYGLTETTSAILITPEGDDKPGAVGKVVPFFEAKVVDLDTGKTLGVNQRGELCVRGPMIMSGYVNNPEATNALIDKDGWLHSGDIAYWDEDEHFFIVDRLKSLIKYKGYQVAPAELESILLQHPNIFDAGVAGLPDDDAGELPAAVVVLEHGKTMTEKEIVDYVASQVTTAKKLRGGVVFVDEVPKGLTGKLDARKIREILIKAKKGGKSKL
Chain of Nuclear receptor subfamily 1 group I member 3 (Homo sapiens) (Q14994 whole entry, looked up): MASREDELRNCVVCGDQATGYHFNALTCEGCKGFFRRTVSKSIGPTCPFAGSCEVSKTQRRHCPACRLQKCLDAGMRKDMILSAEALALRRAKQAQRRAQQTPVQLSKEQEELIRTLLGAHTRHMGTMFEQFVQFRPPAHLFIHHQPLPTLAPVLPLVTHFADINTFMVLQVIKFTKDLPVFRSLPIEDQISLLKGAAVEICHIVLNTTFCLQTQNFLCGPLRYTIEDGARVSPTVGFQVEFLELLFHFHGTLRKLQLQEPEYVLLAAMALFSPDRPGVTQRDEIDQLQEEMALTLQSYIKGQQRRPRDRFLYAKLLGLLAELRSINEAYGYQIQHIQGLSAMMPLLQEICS

CC(C)OC(=O)c1ccccc1
inactive: Potency [1] | Potency [2] | Potency [3] | Potency [4] | Potency [5] | Potency [6] | Potency [7] | Potency [8] | outcome [9] | Potency [10] | Potency [11] | outcome [12] | outcome [13] | Potency [14] | Potency [15] | activity change, positive = activation [16] 0.248% | Potency [17] | Potency [18] | Potency [19]

CCCCCCCCCCCC
inactive: Potency [1] | Potency [2] | Potency [3] | Potency [4] | Potency [5] | Potency [6] | Potency [7] | Potency [8] | outcome [9] | Potency [10] | Potency [11] | outcome [12] | outcome [13] | Potency [14] | Potency [15] | activity change, positive = activation [16] 11.3% | Potency [17] | Potency [19]

ClC(Cl)(Br)Br
inactive: Potency [1] | Potency [2] | Potency [3] | Potency [4] | Potency [5] | Potency [6] | Potency [7] | Potency [8] | outcome [9] | Potency [10] | Potency [11] | outcome [12] | outcome [13] | Potency [14] | Potency [15] | activity change, positive = activation [16] 1.45% | Potency [17] | Potency [18] | Potency [19]

O=C[C@H](O)[C@@H](O)[C@H](O)[C@H](O)CO
inactive: Potency [1] | Potency [2] | Potency [3] | Potency [4] | Potency [5] | Potency [6] | Potency [7] | Potency [8] | outcome [9] | Potency [10] | Potency [11] | outcome [12] | outcome [13] | Potency [14] | Potency [15] | activity change, positive = activation [16] 3.09% | Potency [17] | Potency [18] | Potency [19]

CN1N=C(C(N)=O)CCC1=O
inactive: Potency [1] | Potency [2] | Potency [3] | Potency [4] | Potency [5] | Potency [6] | Potency [7] | Potency [8] | outcome [9] | Potency [10] | Potency [11] | outcome [12] | outcome [13] | Potency [14] | Potency [15] | activity change, positive = activation [16] 0.737% [at 42.5 µM] | Potency [17] | Potency [19]

NC(=O)c1ccc([N+](=O)[O-])cc1
inactive: Potency [1] | Potency [2] | Potency [3] | Potency [4] | Potency [5] | Potency [6] | Potency [7] | Potency [8] | outcome [9] | Potency [10] | Potency [11] | outcome [12] | outcome [13] | Potency [14] | Potency [15] | Potency [17] | Potency [18] | Potency [19]

O=S(O)CO
inactive: Potency [1] | Potency [2] | Potency [3] | Potency [4] | Potency [5] | Potency [6] | Potency [7] | Potency [8] | outcome [9] | Potency [10] | Potency [11] | outcome [12] | outcome [13] | Potency [14] | Potency [15] | Potency [17] | Potency [18] | Potency [19]

CC(C)c1cc2c(cc1S(=O)(=O)O)[C@@]1(C)CCC[C@@](C)(C(=O)O)[C@@H]1CC2
inactive: Potency [1] | Potency [2] | Potency [3] | Potency [4] | Potency [6] | Potency [7] | Potency [8] | outcome [9] | Potency [10] | Potency [11] | outcome [12] | outcome [13] | Potency [14] | Potency [15] | activity change, positive = activation [16] 5.5% [at 42.5 µM] | Potency [17] | Potency [18] | Potency [19]

CCCCCCOC(=O)CCCCC(=O)OCCCCCC
inactive: Potency [1] | Potency [2] | Potency [3] | Potency [4] | Potency [5] | Potency [6] | Potency [7] | Potency [8] | outcome [9] | outcome [12] | outcome [13] | Potency [14] | Potency [15] | activity change, positive = activation [16] 5.81% | Potency [17] | Potency [19]

N=c1nc(N2CCCCC2)cc(N)n1O
inactive: Potency [1] | Potency [2] | Potency [3] | Potency [4] | Potency [5] | Potency [6] | Potency [7] | Potency [10] | outcome [12] | Potency [14] | Potency [17] | Potency [18] | Potency [19]

FC(F)OC(Cl)C(F)(F)F (stereo unspecified)
inactive: Potency [1] | Potency [2] | Potency [3] | Potency [4] | Potency [5] | Potency [6] | Potency [7] | Potency [8] | outcome [9] | Potency [11] | outcome [12] | outcome [13] | Potency [14] | Potency [15] | Potency [17] | Potency [18] | Potency [19]

O=[N+]([O-])c1ccc(F)cc1F
inactive: Potency [1] | Potency [2] | Potency [3] | Potency [4] | Potency [5] | Potency [6] | Potency [7] | Potency [8] | outcome [9] | Potency [11] | outcome [12] | outcome [13] | Potency [14] | Potency [15] | activity change, positive = activation [16] 3.35% | Potency [17] | Potency [18] | Potency [19]

c1ccc([C@H]2CN3CCSC3=N2)cc1
inactive: Potency [1] | Potency [2] | Potency [3] | Potency [4] | Potency [5] | Potency [6] | Potency [7] | Potency [10] | Potency [11] | outcome [12] | Potency [14] | Potency [17] | Potency [18] | Potency [19]

CCOC(C)(C)C
inactive: Potency [1] | Potency [2] | Potency [3] | Potency [4] | Potency [6] | Potency [7] | Potency [8] | outcome [9] | Potency [10] | Potency [11] | outcome [12] | outcome [13] | Potency [14] | Potency [15] | activity change, positive = activation [16] 3.27% | Potency [17] | Potency [18] | Potency [19]

Nc1ccc(S(=O)(=O)Nc2ccnn2-c2ccccc2)cc1
inactive: viability change, negative = cytotoxic [1] -1.42% [at 19 µM] | activity change, negative = inhibition [2] 8.37% [at 23.6 µM] | viability change, negative = cytotoxic [3] 4.16% [at 19 µM] | activity change, negative = cytotoxicity [4] 3.82% [at 19 µM] | activity, negative = inhibition [5] 0.346% [at 19 µM] | activation [6] -2.19% [at 19 µM] | viability change, negative = cytotoxic [7] 2.18% [at 19 µM] | Potency [10] | activity change, negative = cytotoxicity [11] -2.16% [at 15.8 µM] | outcome [12] | Potency [14] | activity change, negative = cytotoxicity [17] 1% [at 15.8 µM] | cytotoxicity [19] 1.17% [at 15.8 µM]

From PubChem BioAssay (Tox21)
